The experiment has as its target Pyruvate kinase PKM (Homo sapiens) (UniProt P14618). As to the kind of experiment: Secondary assay for Activators of Human Pyruvate Kinase M2 isoform. The method, boiled down: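 Initial rates came from kinetic NADH fluorescence loss read every 30 s for 3–6 min. The LDH-coupled reaction held 10 nM hPK-M2, 0.1 mM PEP, 4.0 mM ADP, 0.2 mM NADH and 1 uM LDH at pH 8.0. Normalized between uninhibited and EC100 activation with fructose-bis-phosphate.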

Records with an inconclusive call do not appear. Activity calls are given as the source filed them. Calls come from the whole dose curve; as a rule, active = well fitted activation curve with a large enough effect; inconclusive = small, poorly fitted or top-dose-only effect, or effect the other way; inactive = flat fitted curve, though single readings scatter.

Chain of Pyruvate kinase PKM (Homo sapiens) (P14618 whole entry, looked up, canonical isoform): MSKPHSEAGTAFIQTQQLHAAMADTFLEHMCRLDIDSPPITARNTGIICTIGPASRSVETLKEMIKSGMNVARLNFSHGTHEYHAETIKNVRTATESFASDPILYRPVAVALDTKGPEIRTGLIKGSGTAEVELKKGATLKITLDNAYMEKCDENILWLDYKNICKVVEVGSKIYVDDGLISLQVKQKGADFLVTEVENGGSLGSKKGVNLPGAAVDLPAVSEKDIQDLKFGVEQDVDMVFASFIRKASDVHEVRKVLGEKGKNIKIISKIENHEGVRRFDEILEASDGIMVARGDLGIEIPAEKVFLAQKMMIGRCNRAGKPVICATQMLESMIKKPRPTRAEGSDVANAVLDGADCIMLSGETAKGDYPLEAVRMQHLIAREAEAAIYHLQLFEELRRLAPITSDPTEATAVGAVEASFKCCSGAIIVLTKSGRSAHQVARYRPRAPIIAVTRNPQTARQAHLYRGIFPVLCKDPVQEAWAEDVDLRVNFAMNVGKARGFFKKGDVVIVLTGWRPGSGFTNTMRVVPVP

As for `CC(=O)Nc1cccc(S(=O)(=O)N2CCCN(S(=O)(=O)c3ccc4c(c3)OCCO4)CC2)c1`, the Potency is 819 nM (active).

For the origin of these results see PubChem BioAssay AID1540 (National Center for Advancing Translational Sciences (NCATS), 2009).
